37 targets from the supplement of paper PMC10849652 can be followed below.

The full data set covers some 7,900 targets. This sample favours those with a hit. About 0.6% of all pairs of compound and target were hits.

Sequence of UniProt Q9NQZ5 (Q9NQZ5 whole entry, looked up): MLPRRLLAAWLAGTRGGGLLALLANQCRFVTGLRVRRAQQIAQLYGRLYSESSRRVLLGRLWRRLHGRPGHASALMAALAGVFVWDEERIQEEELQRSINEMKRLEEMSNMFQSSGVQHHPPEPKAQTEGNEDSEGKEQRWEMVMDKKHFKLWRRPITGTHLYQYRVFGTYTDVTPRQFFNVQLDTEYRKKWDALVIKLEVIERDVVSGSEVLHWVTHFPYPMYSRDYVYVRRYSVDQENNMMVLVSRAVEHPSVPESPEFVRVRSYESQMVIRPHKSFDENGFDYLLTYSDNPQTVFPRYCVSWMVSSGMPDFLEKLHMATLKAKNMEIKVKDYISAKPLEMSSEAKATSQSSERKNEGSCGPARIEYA
Sequence of UniProt P50225 (P50225 whole entry, looked up): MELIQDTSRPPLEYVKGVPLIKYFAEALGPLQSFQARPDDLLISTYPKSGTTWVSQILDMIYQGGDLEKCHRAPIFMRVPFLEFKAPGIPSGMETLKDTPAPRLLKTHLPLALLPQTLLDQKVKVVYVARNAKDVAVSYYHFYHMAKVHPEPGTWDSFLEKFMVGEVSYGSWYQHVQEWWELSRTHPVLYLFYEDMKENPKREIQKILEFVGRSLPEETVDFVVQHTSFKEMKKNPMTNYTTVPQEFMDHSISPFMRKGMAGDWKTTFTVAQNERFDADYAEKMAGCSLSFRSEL
Sequence of UniProt Q5JUR7 (Q5JUR7 whole entry, looked up): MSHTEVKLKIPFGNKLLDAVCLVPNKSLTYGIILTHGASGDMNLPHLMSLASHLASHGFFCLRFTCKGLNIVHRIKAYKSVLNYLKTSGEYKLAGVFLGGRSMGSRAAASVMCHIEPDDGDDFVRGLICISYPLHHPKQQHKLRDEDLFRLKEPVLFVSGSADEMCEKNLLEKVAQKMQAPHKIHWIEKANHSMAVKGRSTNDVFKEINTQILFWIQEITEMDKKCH
Sequence of UniProt Q16385 (Q16385 whole entry, looked up): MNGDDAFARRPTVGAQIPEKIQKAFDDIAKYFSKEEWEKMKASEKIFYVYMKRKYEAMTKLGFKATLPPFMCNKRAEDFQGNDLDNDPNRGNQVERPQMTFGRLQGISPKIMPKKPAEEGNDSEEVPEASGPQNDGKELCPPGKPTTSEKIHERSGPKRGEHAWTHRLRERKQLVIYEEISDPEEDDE
Sequence of UniProt Q00059 (Q00059 whole entry, looked up): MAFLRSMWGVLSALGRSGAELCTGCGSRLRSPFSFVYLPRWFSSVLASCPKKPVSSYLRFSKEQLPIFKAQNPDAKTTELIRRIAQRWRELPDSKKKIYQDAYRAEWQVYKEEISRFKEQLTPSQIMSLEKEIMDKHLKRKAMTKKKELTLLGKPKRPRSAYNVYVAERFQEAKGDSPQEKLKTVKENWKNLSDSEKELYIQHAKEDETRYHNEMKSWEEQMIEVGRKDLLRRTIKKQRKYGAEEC
Sequence of UniProt P12931 (P12931 whole entry, looked up): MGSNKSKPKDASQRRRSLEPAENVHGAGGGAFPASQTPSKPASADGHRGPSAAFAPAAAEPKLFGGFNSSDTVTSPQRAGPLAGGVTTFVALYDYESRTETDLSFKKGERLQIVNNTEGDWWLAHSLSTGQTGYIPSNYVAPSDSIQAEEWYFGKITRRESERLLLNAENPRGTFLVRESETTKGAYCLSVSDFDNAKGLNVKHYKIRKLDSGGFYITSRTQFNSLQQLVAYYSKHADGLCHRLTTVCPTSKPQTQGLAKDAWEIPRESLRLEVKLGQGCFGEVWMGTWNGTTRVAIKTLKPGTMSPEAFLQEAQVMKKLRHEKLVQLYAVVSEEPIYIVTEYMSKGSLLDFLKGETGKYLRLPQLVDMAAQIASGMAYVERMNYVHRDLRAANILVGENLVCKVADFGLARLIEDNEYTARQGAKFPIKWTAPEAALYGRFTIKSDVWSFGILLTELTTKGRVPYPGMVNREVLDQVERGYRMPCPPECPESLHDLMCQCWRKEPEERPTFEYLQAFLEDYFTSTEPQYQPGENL
Sequence of UniProt O14975 (O14975 whole entry, looked up): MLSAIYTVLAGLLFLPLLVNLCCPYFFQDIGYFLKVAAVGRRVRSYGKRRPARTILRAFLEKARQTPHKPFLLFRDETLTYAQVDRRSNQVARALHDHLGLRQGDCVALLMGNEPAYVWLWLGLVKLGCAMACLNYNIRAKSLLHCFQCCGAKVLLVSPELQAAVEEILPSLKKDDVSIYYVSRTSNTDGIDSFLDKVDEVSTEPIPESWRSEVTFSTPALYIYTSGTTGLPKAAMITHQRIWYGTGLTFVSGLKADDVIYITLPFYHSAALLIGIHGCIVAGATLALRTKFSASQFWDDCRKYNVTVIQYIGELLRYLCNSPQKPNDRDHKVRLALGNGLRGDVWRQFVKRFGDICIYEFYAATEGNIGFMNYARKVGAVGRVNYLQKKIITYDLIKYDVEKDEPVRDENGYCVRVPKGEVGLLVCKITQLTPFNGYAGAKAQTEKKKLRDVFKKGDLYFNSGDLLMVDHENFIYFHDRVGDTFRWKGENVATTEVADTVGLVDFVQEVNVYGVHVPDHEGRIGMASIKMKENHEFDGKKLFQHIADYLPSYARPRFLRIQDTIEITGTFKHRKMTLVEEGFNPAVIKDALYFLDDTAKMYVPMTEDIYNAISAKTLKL
Sequence of UniProt P08579 (P08579 whole entry, looked up): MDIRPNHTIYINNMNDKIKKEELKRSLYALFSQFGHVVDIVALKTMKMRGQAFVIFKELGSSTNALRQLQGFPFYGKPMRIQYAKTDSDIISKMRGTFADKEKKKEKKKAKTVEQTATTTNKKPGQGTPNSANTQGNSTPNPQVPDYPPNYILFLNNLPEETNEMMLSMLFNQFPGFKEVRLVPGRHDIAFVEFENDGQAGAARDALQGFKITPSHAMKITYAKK
Sequence of UniProt Q5T5C0 (Q5T5C0 whole entry, looked up): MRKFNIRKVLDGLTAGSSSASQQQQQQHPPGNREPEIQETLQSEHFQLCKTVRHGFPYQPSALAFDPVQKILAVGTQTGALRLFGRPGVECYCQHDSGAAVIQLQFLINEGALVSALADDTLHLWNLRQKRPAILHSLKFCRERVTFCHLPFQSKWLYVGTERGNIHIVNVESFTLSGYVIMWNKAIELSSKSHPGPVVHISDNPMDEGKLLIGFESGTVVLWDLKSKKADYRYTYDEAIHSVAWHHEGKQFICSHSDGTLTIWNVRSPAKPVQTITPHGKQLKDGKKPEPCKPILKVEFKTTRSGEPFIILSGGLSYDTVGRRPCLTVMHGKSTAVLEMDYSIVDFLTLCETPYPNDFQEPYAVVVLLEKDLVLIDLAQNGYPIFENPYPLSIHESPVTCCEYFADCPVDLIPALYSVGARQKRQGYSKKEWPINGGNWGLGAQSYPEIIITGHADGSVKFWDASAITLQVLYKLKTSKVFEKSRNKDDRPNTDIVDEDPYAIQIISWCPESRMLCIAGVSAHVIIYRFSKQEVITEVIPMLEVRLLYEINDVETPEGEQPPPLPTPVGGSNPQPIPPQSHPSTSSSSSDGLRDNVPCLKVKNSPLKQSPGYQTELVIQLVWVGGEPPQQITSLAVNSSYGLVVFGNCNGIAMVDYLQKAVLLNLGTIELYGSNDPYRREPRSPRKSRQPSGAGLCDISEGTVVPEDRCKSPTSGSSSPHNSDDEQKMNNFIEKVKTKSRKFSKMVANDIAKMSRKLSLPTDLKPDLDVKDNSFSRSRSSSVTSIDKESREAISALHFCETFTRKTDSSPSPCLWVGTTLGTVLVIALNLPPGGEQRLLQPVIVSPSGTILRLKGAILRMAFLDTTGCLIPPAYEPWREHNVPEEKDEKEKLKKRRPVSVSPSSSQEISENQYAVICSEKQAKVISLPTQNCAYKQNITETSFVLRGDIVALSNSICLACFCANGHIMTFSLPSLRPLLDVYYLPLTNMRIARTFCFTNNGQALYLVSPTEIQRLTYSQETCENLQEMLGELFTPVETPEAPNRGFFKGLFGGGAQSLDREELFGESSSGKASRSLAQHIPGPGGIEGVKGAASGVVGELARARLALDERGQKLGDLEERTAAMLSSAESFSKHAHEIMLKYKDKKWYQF
Sequence of UniProt Q08170 (Q08170 whole entry, looked up): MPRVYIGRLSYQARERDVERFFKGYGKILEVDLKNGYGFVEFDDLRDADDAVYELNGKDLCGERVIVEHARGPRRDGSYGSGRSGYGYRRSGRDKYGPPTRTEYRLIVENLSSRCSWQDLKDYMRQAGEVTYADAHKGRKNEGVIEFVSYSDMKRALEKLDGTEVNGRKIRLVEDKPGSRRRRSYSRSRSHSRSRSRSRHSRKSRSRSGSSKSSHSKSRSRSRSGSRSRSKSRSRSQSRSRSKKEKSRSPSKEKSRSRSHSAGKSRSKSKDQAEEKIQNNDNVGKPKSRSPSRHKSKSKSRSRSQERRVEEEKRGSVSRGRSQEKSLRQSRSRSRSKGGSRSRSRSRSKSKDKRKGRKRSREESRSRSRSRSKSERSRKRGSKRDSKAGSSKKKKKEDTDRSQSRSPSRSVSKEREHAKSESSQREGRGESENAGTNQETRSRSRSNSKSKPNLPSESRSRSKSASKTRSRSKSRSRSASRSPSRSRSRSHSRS
Sequence of UniProt P56962 (P56962 whole entry, looked up): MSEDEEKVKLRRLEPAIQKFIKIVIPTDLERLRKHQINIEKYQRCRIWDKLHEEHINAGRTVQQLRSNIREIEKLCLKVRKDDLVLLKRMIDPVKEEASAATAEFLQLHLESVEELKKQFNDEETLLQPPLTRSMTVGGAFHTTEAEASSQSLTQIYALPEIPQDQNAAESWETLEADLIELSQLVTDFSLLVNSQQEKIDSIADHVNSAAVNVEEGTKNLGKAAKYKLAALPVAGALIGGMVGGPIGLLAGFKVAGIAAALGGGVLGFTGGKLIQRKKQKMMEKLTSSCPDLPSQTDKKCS
Sequence of UniProt Q9P016 (Q9P016 whole entry, looked up): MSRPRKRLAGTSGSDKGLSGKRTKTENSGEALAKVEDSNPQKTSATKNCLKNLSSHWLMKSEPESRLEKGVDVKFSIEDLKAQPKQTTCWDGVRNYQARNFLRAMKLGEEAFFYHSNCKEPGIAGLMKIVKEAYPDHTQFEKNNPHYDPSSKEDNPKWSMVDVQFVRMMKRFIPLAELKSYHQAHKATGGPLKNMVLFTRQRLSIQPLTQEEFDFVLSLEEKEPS

Compound in the assay: CC1=C(SC2=C1C(=N[C@H](C3=NN=C(N32)C)CC(=O)N)C4=CC=C(C=C4)Cl)C
In words: log2 fold change, soluble protein after heating vs DMSO (PISA); higher = thermal stabilisation; K562 cells, 10 uM, 30 min; active = over 0.2 and 3.5 SD of the protein, either way, in both replicates (recomputed). In short, it runs like this: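 K562 cells (2×10^6 cells/mL) were treated with 10 μM compound for 30 min, and aliquots were heated for 3 min over 48°C-58°C. Pooled aliquots were extracted in PBS with 0.5% NP-40 at 4°C, and the supernatant after 21,000xg for 90 min was measured by TMTpro 16plex LC-MS/MS with channel sums equalised. Reported thermal stability, relative to control samples and from duplicates, is a log2 fold change.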
In the case of STX17 (UniProt P56962), the log2 fold change was 0.006 (inactive).
Regarding TJP2 isoform 7 (UniProt Q9UDY2), the log2 fold change was 0.084 (inactive).
On to SNX9 (UniProt Q9Y5X1), for which the log2 fold change is 0.019 (inactive).
Consider SRC isoform 2 (UniProt P12931), for which the log2 fold change is 0.181 (inactive).
As for SUOX (UniProt P51687), the log2 fold change is 0 (inactive).
For SSX2 (UniProt Q16385) the value was -0.024 (inactive); for SRPRB (UniProt Q9Y5M8), 0.014 (inactive); for TIMM10 (UniProt P62072), -0.043 (inactive).
Consider THYN1 (UniProt Q9P016), for which the log2 fold change was 0.044 (inactive).
As to TGFBI (UniProt Q15582), the log2 fold change was -0.024 (inactive).
Turning to SLC27A4 (UniProt Q6P1M0), the log2 fold change was 0.095 (inactive).
For TBP (UniProt P20226), the log2 fold change was 0.314 (inactive).
For the target SPAG9 isoform 4 (UniProt O60271), the log2 fold change was 0.006 (inactive).
In the case of TAMM41 isoform 3 (UniProt Q96BW9), the log2 fold change was 0.1 (inactive).
Take THADA (UniProt Q6YHU6): the log2 fold change was 0.066 (inactive).
As for ST6GAL1 (UniProt P15907), the log2 fold change was 0.012 (inactive).
As to TFAM (UniProt Q00059), the log2 fold change is -0.046 (inactive).
TARBP1 (UniProt Q13395): the log2 fold change was 0.048 (inactive).
On to SPAST (UniProt Q9UBP0), for which the log2 fold change is 0.026 (inactive).
In the case of SLC27A2 (UniProt O14975), the log2 fold change was 0.036 (inactive).
Turning to TEX30 (UniProt Q5JUR7), the log2 fold change is -0.141 (inactive).
As for STIM1 (UniProt Q13586), the figure is 0.044 (inactive); as for SNRPB2 (UniProt P08579), 0.002 (inactive); as for SRSF4 (UniProt Q08170), -0.166 (inactive).
SPCS2 (UniProt Q15005): the log2 fold change is 0.043 (inactive).
As for SMG1 (UniProt Q96Q15), the log2 fold change was 0.003 (inactive).
For the target SREK1 isoform 2 (UniProt Q8WXA9), the log2 fold change was -0.06 (inactive).
As for SYNE2 isoform 2 (UniProt Q8WXH0), the log2 fold change is 0.055 (inactive).
For SULT1A1 (UniProt P50225), the log2 fold change was 0.064 (inactive).
For SSRP1 (UniProt Q08945) the value was 0.023 (inactive); for SLC4A2 (UniProt P04920), 0.016 (inactive).
For SRSF7 (UniProt Q16629), the log2 fold change was -0.171 (inactive).
In the case of STARD7 (UniProt Q9NQZ5), the log2 fold change was 0.075 (inactive).
STXBP5 (UniProt Q5T5C0): the log2 fold change is 0.017 (inactive).
In the case of SLC25A4 (UniProt P12235), the log2 fold change is -0.034 (inactive).
As to STARD3NL (UniProt O95772), the log2 fold change is 0.025 (inactive).
Consider SSB (UniProt P05455), for which the log2 fold change is 0.088 (inactive).
